This note sets out measurements from PubChem BioAssay (Tox21).

A number with no mark means an inactive call. Results filed as inconclusive are left out. Calls of active or inactive are those of the source. Unless noted, the call rests on the fitted dose curve.

A short description of assay [1]: qHTS assay to identify small molecule antagonists of the sonic hedgehog signaling (Shh) pathway (AID 1259369). Further: nearly all actives have a fitted effect of over 45% in size. Further: potency means the concentration at half of the fitted maximal effect. In outline: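 NIH/3T3-derived 3T3Gli1-Luc cells with stably integrated Gli1-Luc reporter were preincubated 4hr at 37 C, then given compounds in DMSO plus Shh conditioned medium and incubated 24hr. Firefly luciferase luminescence read after 30min reagent at room temperature.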
(In general: Quantitative high-throughput screening tests each substance at several concentrations.)

Assay [2] deals with Estrogen receptor beta (Homo sapiens) (UniProt Q92731). Briefly: qHTS assay to identify small molecule agonists of the estrogen receptor beta (ER-beta) signaling pathway (AID 1259377; active means well fitted activation curve with a large enough effect in the signal ratio in the repeat runs, not every such curve was filed as active; the % refers to the signal ratio). Put shortly: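 qHTS in ER-beta-UAS-bla HEK293T cells: 6 hr settling, then 16 hr compound at 37C, then LiveBLAzer substrate 2 h at RT before fluorescence reading.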
Assay [3] is described as follows: qHTS assay to identify small molecule agonists of the estrogen receptor beta (ER-beta) signaling pathway - cell viability counter screen (AID 1259380; active means well fitted curve in the direction sought with a large enough effect in the repeat runs; an effect the other way counts as inactive or inconclusive; further: nearly all actives have a fitted effect of over 30% in size). Put shortly:
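ER-beta-UAS-bla HEK293T cells in medium with 2% charcoal-stripped FBS were preincubated 6 hr at 37C, dosed with compound in DMSO for 16 hr, then after the bla read, CellTiter-Glo was added for 30 min at room temperature; luminescence recorded.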

Assay [4] in a line: qHTS assay to identify small molecule antagonists of the estrogen receptor beta (ER-beta) signaling pathway - cell viability counter screen (AID 1259382; active means well fitted curve in the direction sought with a large enough effect in the repeat runs; an effect the other way counts as inactive or inconclusive; further: series mostly up to about 92 µM; nearly all actives have a fitted effect of over 55% in size). Put shortly: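 ER-beta-UAS-bla HEK293T cells (2,000/well, 2% charcoal-stripped FBS) were pre-incubated 6 hr at 37C, then given compound plus 1nM final 17-beta-estradiol for 16 hr. Viability was read in the same wells by CellTiter-Glo luminescence after 30 min at room temperature.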

Assay [5] has as its target Estrogen receptor (Homo sapiens) (UniProt P03372). Description: qHTS assay to identify small molecule agonists of the estrogen receptor alpha (ER-alpha) signaling pathway in the presence of an antagonist (AID 1259383). Further: top concentration of the series differs between compounds; nearly all actives have a fitted effect of over 15% in size. Put shortly:
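VM7Luc4E2 cells (endogenous full-length ER-alpha, 4×ERE-luciferase) were precultured 5 days in phenol red-free medium with 10% charcoal-stripped FBS, given 10.0nM ICI-182,780 (final), then treated with compounds at 15 concentrations for 22hr at 37C; luminescence read with ONE-Glo.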

The nature of assay [6]: qHTS assay to identify small molecule agonists or antagonists of the thyroid stimulating hormone receptor (TSHR) signaling pathway - wild type cell line counter screen (AID 1259384). Put shortly:
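Wild-type Hek293 cells, 800/well, 18 h at 37C, then compound with Ro20-1724 for 30 min RT. cAMP by HTRF (cAMP-d2/anti-cAMP cryptate), 1 h RT, fluorescence read. 15 concentrations, triplicates.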

Assay [7] has as its target Thyrotropin receptor (Homo sapiens) (UniProt P16473). Briefly: qHTS assay to identify small molecule antagonists of the thyroid stimulating hormone receptor (TSHR) signaling pathway (AID 1259385). Further: nearly all actives have a fitted effect of over 20% in size. Further: potency means the concentration at half of the fitted maximal effect. Put shortly: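 TSHR-HEK293 cells (800/well) plated 18 h, then compounds with Ro20-1724 and TSH at 1.5 ng/mL final, 30 min at room temperature. cAMP quantified by HTRF (cAMP-d2/anti-cAMP-cryptate, 1 h); 15 concentrations in triplicate.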

The nature of assay [8]: qHTS assay to identify small molecule agonists of the estrogen receptor alpha (ER-alpha) signaling pathway in the presence of an antagonist - cell viability counter screen (AID 1259386; active means well fitted curve in the direction sought with a large enough effect in the repeat runs; an effect the other way counts as inactive or inconclusive;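 further: cells exposed to compounds for 22 h at 37 °C before the viability read; nearly all actives have a fitted effect of over 30% in size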; further: potency means the concentration at half of the fitted maximal effect). In outline: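 VM7Luc4E2 cells (endogenous full-length ER-alpha, 4×ERE-luciferase) were held 5 days in phenol red-free medium with 10% charcoal-stripped FBS, plated, then given 10.0nM ICI-182,780 and compounds at 15 concentrations for 22hr at 37C; viability read by CellTiter-Fluor fluorescence.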

Assay [9] addresses Progesterone receptor (Homo sapiens) (UniProt P06401). Description: qHTS assay to identify small molecule agonists of the progesterone receptor (PR) signaling pathway (AID 1346784). Further: nearly all actives have a fitted effect of over 30% in size. In outline: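 Fluorescence from LiveBLAzer B/G FRET substrate cleavage (2 hr, RT) reported PR activation in PR-UAS-bla HEK 293T cells treated 16 hr at 37C/5% CO2 with compounds; medium contained 2% charcoal-stripped FBS.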

Assay [10] shares this target. Briefly: qHTS assay to identify small molecule antagonists of the progesterone receptor (PR) signaling pathway (AID 1346795; active means well fitted inhibition curve with a large enough effect in the signal ratio in the repeat runs, not every such curve was filed as active; the % refers to the signal ratio; further: potency means the concentration at half of the fitted maximal effect). In outline: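 Fluorescence intensity measured 2 hr after adding beta-lactamase FRET substrate to PR-UAS-bla HEK293T cells that had been co-treated 16 hr with compound and 1 nM R5020 (final concentration) in 2% charcoal-stripped FBS.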
A short description of assay [11]: qHTS assay to identify small molecule antagonists of the progesterone receptor (PR) signaling pathway - cell viability counter screen (AID 1346798; active means well fitted curve in the direction sought with a large enough effect in the repeat runs; an effect the other way counts as inactive or inconclusive; further: series mostly up to about 92 µM; nearly all actives have a fitted effect of over 50% in size). In outline:
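CellTiter-Glo luminescence; PR-UAS-bla HEK293T, 3,000 cells/well; compound + R5020, 16 hr, 37C/5% CO2; 30 min RT before read.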

Assay [12] is described as follows: qHTS assay to identify small molecule agonists of the progesterone receptor (PR) signaling pathway - cell viability counter screen (AID 1346799). Further: nearly all actives have a fitted effect of over 45% in size. Put shortly: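 In parallel with the beta-lactamase readout, cytotoxicity toward PR-UAS-bla HEK293T cells was measured by CellTiter-Glo luminescence following 16 hr compound incubation in 2% charcoal-stripped FBS medium.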

The nature of assay [13]: qHTS assay to identify small molecule antagonists of the TGF-beta/Smad signaling pathway - cell viability counter screen (AID 1346824; active means well fitted curve in the direction sought with a large enough effect in the repeat runs; an effect the other way counts as inactive or inconclusive; further: nearly all actives have a fitted effect of over 50% in size). In outline:
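SBE-bla HEK 293T cells, incubated overnight, then compound plus 0.25 ng/mL TGF-beta1 (stock added) for 5 hr at 37 C. Viability was read in the same wells by CellTiter-Glo luminescence after 30 min at room temperature.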

A short description of assay [14]: qHTS assay to identify small molecule agonists of the TGF-beta/Smad signaling pathway - cell viability counter screen (AID 1346829; active means well fitted curve in the direction sought with a large enough effect in the repeat runs; an effect the other way counts as inactive or inconclusive; further: top concentration of the series differs between compounds; nearly all actives have a fitted effect of over 45% in size). In outline: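 Here the cytotoxicity of library compounds is measured in SBE-bla HEK 293T cells treated for 5 hr, using CellTiter-Glo added to wells already read for the beta-lactamase reporter.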
A short description of assay [15]: qHTS assay to identify small molecule agonists of the TGF-beta/Smad signaling pathway (AID 1346859; active means well fitted activation curve with a large enough effect in the signal ratio in the repeat runs, not every such curve was filed as active; the % refers to the signal ratio; further: series mostly up to about 77 µM). In outline: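 After overnight seeding, SBE-bla HEK 293T cells are dosed with compounds in DMSO and kept 5 hr at 37 C, 5% CO2. LiveBLAzer-type FRET substrate is then applied for 2 hr at room temperature.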
In assay [16] the target is Thyrotropin-releasing hormone receptor (Homo sapiens) (UniProt P34981). Briefly: qHTS assay to identify small molecule antagonists of the thyrotropin-releasing hormone receptor (TRHR) signaling pathway (AID 1346877; active means well fitted inhibition curve with a large enough effect in the repeat runs, not every such curve was filed as active; further: series mostly up to about 51 µM). In outline: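 TRHR-expressing HEK293 cells were seeded, cultured 18 h at 37 °C, then loaded with calcium dye for 2 h. Compounds were pre-incubated 5 min at room temperature before 1 nM TRH (final) was added, and kinetic fluorescence was recorded for 3 min.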

The target is the same in assay [17]. Briefly: qHTS assay to identify small molecule agonists of the thyrotropin-releasing hormone receptor (TRHR) signaling pathway (AID 1346891). Further: series mostly up to about 58 µM. In outline:
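Compounds were tested as agonists at 15 concentrations, in triplicate, on TRHR-Hek293 cells; calcium-sensitive dye fluorescence was recorded for 3 min following addition.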

The target of assay [18] is Estrogen receptor beta (Homo sapiens) (UniProt Q92731). Briefly: qHTS assay to identify small molecule antagonists of the estrogen receptor beta (ER-beta) signaling pathway (AID 1259378; active means well fitted inhibition curve with a large enough effect in the signal ratio in the repeat runs, not every such curve was filed as active; the % refers to the signal ratio). In outline:
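ER-beta-UAS-bla HEK293T cells in 2% charcoal-stripped FBS medium treated with compound plus 1nM final 17-beta-estradiol for 16 hr at 37C. Beta-lactamase reporter read by FRET substrate fluorescence after 2 hours at room temperature.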

Assay [19] in a line: qHTS assay to identify small molecule agonists of the androgen receptor (AR) signaling pathway in the presence of an antagonist - cell viability counter screen (AID 1259379; active means well fitted curve in the direction sought with a large enough effect in the repeat runs; an effect the other way counts as inactive or inconclusive;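 further: MDA-kb2 human breast cancer cells carrying an MMTV luciferase reporter; series mostly up to about 92 µM; nearly all actives have a fitted effect of over 25% in size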). In outline:
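MDA-kb2 human breast carcinoma cells (stable MMTV-luciferase, AR/GR responsive) were seeded 3,000 cells/well, pre-incubated 5 hr at 37C without CO2, then given 3.0uM nilutamide and compounds at 15 concentrations for 16 hr. Viability was read by CellTiter-Fluor fluorescence.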

Sequence of Thyrotropin receptor (Homo sapiens) (P16473 whole entry, looked up): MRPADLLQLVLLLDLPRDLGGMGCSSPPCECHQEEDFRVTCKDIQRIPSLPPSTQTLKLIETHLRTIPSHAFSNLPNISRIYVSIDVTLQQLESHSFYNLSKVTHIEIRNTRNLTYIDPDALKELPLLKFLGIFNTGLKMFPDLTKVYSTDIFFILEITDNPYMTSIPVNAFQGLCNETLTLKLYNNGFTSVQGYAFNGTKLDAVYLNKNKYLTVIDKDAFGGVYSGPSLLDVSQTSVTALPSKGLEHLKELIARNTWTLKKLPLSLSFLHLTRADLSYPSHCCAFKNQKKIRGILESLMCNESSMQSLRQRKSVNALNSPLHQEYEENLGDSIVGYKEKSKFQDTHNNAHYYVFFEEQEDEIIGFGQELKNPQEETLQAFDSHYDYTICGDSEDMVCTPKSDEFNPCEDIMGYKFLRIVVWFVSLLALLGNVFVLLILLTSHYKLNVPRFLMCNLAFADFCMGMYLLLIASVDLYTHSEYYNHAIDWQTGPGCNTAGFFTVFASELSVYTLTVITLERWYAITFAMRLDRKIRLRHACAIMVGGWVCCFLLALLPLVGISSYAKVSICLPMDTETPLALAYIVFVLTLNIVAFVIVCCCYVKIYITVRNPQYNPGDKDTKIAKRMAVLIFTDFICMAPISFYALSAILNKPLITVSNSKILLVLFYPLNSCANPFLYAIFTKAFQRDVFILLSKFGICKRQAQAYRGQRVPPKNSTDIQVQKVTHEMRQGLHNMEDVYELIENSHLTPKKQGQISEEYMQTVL
Sequence of Thyrotropin-releasing hormone receptor (Homo sapiens) (P34981 whole entry, looked up): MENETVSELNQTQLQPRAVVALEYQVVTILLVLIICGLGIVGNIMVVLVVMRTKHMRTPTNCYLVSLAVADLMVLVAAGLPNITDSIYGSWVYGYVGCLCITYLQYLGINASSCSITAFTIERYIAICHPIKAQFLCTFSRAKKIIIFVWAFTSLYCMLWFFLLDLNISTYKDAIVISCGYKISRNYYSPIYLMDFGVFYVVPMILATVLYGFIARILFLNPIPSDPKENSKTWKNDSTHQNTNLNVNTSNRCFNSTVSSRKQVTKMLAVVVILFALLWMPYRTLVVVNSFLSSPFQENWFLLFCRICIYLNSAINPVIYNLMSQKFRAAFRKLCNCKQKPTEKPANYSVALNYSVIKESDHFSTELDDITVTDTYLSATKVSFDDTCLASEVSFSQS
Sequence of Estrogen receptor (Homo sapiens) (P03372 whole entry, looked up): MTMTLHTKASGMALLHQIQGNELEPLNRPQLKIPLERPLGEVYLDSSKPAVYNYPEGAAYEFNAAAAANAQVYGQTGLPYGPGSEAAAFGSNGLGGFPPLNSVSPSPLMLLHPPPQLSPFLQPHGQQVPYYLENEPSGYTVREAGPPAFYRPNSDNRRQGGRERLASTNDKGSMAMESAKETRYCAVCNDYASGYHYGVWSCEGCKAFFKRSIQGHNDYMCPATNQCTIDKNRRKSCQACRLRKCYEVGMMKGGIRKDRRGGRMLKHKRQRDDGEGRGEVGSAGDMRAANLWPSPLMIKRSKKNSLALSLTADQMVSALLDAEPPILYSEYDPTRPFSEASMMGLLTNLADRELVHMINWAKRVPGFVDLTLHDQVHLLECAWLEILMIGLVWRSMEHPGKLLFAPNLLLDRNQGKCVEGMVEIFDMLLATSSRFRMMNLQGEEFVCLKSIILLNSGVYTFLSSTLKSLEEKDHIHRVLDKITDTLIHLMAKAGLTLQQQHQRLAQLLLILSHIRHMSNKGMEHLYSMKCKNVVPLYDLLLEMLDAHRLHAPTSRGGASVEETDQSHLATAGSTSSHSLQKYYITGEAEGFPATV
Sequence of Progesterone receptor (Homo sapiens) (P06401 whole entry, looked up): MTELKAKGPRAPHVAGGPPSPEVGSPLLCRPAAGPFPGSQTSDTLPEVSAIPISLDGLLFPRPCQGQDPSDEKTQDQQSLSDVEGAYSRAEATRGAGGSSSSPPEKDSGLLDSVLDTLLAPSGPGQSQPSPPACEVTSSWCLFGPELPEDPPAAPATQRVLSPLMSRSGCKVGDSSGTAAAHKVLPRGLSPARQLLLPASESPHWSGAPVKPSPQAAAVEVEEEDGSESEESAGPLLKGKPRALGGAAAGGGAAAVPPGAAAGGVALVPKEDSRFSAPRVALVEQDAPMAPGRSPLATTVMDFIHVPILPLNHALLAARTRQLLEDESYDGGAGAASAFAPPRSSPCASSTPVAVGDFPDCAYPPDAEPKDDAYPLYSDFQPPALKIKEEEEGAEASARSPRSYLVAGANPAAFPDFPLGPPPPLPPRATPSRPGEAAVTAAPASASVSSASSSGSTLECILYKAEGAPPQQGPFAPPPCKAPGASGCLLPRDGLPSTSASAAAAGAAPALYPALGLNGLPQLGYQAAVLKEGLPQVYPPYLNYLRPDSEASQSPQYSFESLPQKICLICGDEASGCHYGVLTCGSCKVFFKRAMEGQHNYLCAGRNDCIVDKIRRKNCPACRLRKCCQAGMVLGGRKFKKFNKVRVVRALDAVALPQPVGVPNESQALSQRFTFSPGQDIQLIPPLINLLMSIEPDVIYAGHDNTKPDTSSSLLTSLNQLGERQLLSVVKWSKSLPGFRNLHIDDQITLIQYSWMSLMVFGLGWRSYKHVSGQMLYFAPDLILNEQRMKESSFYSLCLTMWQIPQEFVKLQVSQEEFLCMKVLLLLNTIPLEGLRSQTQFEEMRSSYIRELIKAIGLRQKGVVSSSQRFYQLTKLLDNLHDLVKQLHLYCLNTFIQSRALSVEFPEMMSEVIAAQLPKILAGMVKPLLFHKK
Sequence of Estrogen receptor beta (Homo sapiens) (Q92731 whole entry, looked up): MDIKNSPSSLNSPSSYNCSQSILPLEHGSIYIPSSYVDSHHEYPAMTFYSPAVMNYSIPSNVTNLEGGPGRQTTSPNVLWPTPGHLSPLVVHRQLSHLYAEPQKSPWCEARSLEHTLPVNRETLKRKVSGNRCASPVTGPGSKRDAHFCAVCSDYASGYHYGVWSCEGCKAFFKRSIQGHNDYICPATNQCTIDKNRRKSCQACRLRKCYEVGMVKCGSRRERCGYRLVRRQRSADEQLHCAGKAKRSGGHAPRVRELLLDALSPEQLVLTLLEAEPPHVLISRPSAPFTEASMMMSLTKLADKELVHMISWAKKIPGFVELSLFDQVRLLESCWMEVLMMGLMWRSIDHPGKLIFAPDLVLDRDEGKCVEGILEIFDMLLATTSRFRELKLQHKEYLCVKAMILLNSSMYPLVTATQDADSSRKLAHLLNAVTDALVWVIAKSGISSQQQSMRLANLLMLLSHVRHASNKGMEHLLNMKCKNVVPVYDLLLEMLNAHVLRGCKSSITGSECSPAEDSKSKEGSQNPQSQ

Take `Nc1cccc(S(=O)(=O)c2cccc(N)c2)c1`: the Potency result in [1], in [2], in assay [3], in [4], in assay [5] and in assay [6] was “inactive” throughout. The Potency result in assay [7], in assay [8], in assay [9], in [10], in assay [11] and in assay [12] was “inactive” throughout. The Potency result in assay [13], in [15] and in assay [17] was “inactive” each time. Further, the molecule was classed as inactive in assay [14] and in assay [16].
`CCN(CC)CCOC(=O)C(c1ccccc1)C1CCCCC1` (stereo not given): the Potency is 15 µM (active) in assay [1] and 26.6 µM (active) in assay [7]. Moreover, the Potency result in assay [18], in assay [19], in [3], in assay [5], in [6] and in [9] was “inactive” each time. Besides, the Potency entry in [10], in assay [11], in assay [13] and in assay [15] was “inactive” in each case. Moreover, the molecule was called inactive in [14].
`c1cc(CCCc2ccncc2)ccn1`: the Potency result in [1], in assay [18], in assay [19], in assay [3], in assay [4] and in [5] was “inactive” each time. Moreover, the Potency result in assay [6], in assay [7], in assay [8], in [9], in assay [11] and in assay [13] was “inactive” each time. In addition, the Potency result in [15] and in assay [17] was “inactive” in each case. Moreover, the Potency in assay [10] was 54.5 µM (active). Moreover, the molecule was called inactive in assay [14] and in [16].
As for `COc1ccnc(CS(=O)c2nc3ccc(OC(F)F)cc3[nH]2)c1OC` (stereo not given), the Potency entry in assay [1], in assay [18], in assay [19], in assay [3], in assay [4] and in [5] was “inactive” in each case. Moreover, the Potency result in [6], in [7], in assay [8], in assay [9], in [10] and in assay [11] was “inactive” throughout. The Potency result in [13] and in assay [15] was “inactive” each time. In addition, the call in assay [14] was inactive.
Turning to `O=C1[C@H]2CCCC[C@H]2C(=O)N1CCCCN1CCN(c2nsc3ccccc23)CC1`, the Potency in assay [1] is 23.7 µM (active); in assay [8] it was 29.8 µM (active). The Potency entry in assay [2], in assay [5], in assay [6], in [7], in [9] and in assay [10] was “inactive” throughout. For the same molecule, the Potency entry in assay [11], in assay [12], in [13] and in [15] was “inactive” throughout. For the same molecule, the molecule was classed as inactive in assay [14] and in assay [16].
For `CC(C)(C)Cl`, the Potency entry in assay [1], in assay [18], in assay [19], in assay [3], in [4] and in assay [5] was “inactive” each time. In addition, the Potency result in [6], in assay [7], in [8], in assay [9], in assay [10] and in assay [11] was “inactive” throughout. Further, the Potency entry in assay [12], in assay [13], in [15] and in assay [17] was “inactive” each time. Further, in assay [14], the molecule was called inactive.
As to `O=C(O)C1(C(=O)O)CCC1.[NH2-].[NH2-].[Pt+2]`, the Potency entry in assay [1], in assay [18], in assay [19], in assay [3], in assay [5] and in assay [6] was “inactive” each time. For the same molecule, the Potency result in assay [7], in assay [8], in assay [9], in assay [10], in assay [11] and in [12] was “inactive” throughout. For the same molecule, the Potency result in assay [13], in assay [15] and in assay [17] was “inactive” throughout. Also, the molecule was classed as inactive in [14] and in assay [16].
